From PubChem BioAssay
CBFb-RUNX1 inh: qHTS Assay for Compounds Blocking the Interaction Between CBF-beta and RUNX1 for the Treatment of Acute Myeloid Leukemia. Runt-related transcription factor 1 (Homo sapiens) + Core-binding factor subunit beta …. AlphaScreen CBFb-His/RUNX1-biotin binding, biochemical. 230,000 tested, under 10 active. Potency, µM (series often up to 59.8 µM), without a hit: top-dose activity, negative = inhibition, actives largely listed as inhibitors; further: % of control where 0% means no effect
Target sequence (Q01196 whole entry, looked up): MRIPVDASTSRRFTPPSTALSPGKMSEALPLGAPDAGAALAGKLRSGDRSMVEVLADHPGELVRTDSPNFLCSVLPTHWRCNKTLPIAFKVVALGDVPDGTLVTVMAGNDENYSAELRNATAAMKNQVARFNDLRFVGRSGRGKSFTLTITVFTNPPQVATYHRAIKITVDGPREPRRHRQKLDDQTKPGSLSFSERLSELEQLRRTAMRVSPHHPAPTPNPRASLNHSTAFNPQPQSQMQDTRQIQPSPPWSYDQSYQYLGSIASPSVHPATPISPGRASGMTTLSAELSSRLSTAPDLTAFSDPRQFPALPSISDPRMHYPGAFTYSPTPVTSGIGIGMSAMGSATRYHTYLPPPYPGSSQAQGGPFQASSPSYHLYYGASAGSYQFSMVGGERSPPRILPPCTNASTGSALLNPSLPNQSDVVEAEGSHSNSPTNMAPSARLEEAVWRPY
Target sequence (Q13951 whole entry, looked up): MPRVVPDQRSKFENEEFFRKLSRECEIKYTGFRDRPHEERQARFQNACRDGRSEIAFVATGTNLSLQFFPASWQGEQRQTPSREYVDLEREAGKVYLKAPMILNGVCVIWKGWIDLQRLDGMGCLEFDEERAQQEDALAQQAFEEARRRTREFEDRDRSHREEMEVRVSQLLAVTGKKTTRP
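Bead-based AlphaScreen assay; binding partners His-tagged CBF-beta and biotinylated RUNX1 at 30 nM each. Compound exposure 15 min after a 20-min protein preincubation; bead step 90 min; all steps at room temperature.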
PNC assembly inh: High Content Assay for Compounds that inhibit the Assembly of the Perinucleolar Compartment | PC3M PTB-GFP, PNC prevalence imaging, 16 h; stronger effect = lower value | activity change (PNC), negative = inhibition, % at 10 µM | 140,000 compounds, 3.1% hits;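 active means readout at or below -70, meaning at least 70% loss of cells showing the perinucleolar compartment, a nuclear body marking cancer cells; inconclusive means readout between -30 and a set limit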;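 further: plate controls were DMSO wells for no effect and camptothecin positive control wells for full effect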
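Read-out is percentage of cells bearing a perinucleolar compartment, from automated 20x imaging of fixed, Hoechst-stained PC3M PTB-GFP cells. Cells were seeded 4 h, then exposed 16 h to compound (23 nl of library stock) in duplicate plates.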
HTT aggregate: qHTS Multiplex Assay to Identify Dual Action Probes in a Cell Model of Huntington: Aggregate Formation (GFP) | PC12 HttQ103-GFP aggregates, Acumen cytometry, 40 h | Potency, µM (doses to about 46.1 µM), inactives show at the top dose activity change, negative = inhibition, actives largely listed as inhibitors | 220,000 compounds, 1.1% hits | AID 1688, 2009; further: potency means the concentration at half of the fitted maximal effect; on the % scale 0 is the no-effect control and ±100 the full control effect; nearly all actives have a fitted effect of over 60% in size
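PC12/HTTQ103-GFP, ecdysone-inducible; teb 100 nM; cpd qHTS titration; GFP aggregates read on laser cytometer, Ex 488/Em 500-530 nm.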
ALDH1A1 block: qHTS Assay for Inhibitors of Aldehyde Dehydrogenase 1 (ALDH1A1); Aldehyde dehydrogenase 1A1 (Homo sapiens), P00352; Purified ALDH1A1, NADH fluorescence, propionaldehyde substrate; Potency, µM (top dose mostly 75.3 µM), for the others: at the top dose activity, negative = inhibition, usual class: inhibitors; 220,000 compounds, 7.3% hits; active means well fitted inhibition curve with a large enough effect, not every such curve was filed as active; inconclusive means small, poorly fitted or top-dose-only effect, or another doubt; inactive means no such curve, though single readings can be large or run the other way;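 further: potency means the concentration at half of the fitted maximal effect; plate controls were no enzyme wells and a reference inhibitor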
HTT cytoprotect: qHTS Multiplex Assay to Identify Dual Action Probes in a Cell Model of Huntington: Cytoprotection (ATP); PC12 HTT-Q103 induced, cytoprotection, ATP luminescence, 40 h; Potency, µM (top dose mostly 56.4 µM), inactives show cytoprotection (ATP increase), usual class: activators; 230,000 compounds, 0.14% hits; AID 1471, 2008; further: potency means the concentration at half of the fitted maximal effect; % of control where 0% means no effect; nearly all actives have a fitted effect of over 45% in size
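Rat PC12, Q103 Htt exon1-GFP fusion, ecdysone promoter; tebufenozide inducer 100 nM final; compound titration; qHTS, 1500 cells/well; ATPlite luminescent read.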
HPGD inh: qHTS Assay for Inhibitors of HPGD (15-Hydroxyprostaglandin Dehydrogenase); purified HPGD, NADH fluorescence kinetic, PGE2 substrate; 150,000 compounds, 4.3% hits; Potency, µM, inactives show top-dose activity change, negative = inhibition, hits mostly inhibitors; 15-hydroxyprostaglandin dehydrogenase [NAD(+)] (Homo sapiens), P15428; active means well fitted inhibition curve with a large enough effect, not every such curve was filed as active; inconclusive means small, poorly fitted or top-dose-only effect, or another doubt; inactive means no such curve, though single readings can be large or run the other way; further: potency means the concentration at half of the fitted maximal effect; on the % scale 0 is the no-effect control and ±100 the full control effect
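NADH formation kinetics: reaction with 30 uM PGE2 and 1 mM NAD+ (final), 20 nM enzyme, Tris-HCl pH 8 with Tween 20, after 15 min compound preincubation at room temperature. Fluorescence change, last versus first of five reads.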
* hit, by the source's call; ? = inconclusive; . = no result shown; [ ] = another dose, or the depositor's remark. Shown are actives, neighbours in structure and some others; about 11% of the full set was active somewhere. Unless noted, the call rests on the fitted dose curve; in most records, active means well fitted curve in the direction sought with a large enough effect; inconclusive means small, poorly fitted or top-dose-only effect, or another doubt; inactive means no such curve, though single readings can be large; an effect the other way counts as inactive or inconclusive.

SMILES	CBFb-RUNX1 inh	PNC assembly inh	HTT aggregate	ALDH1A1 block	HTT cytoprotect	HPGD inh
COc1ccc(/C=C/N(CCc2ccc(OC)c(OC)c2)C(=O)C(F)(F)F)cc1	23%[13.1 µM]	.	.	-21%[13.5 µM]	-26%[10 µM]	.
O=C(O)c1ccc(NC(=S)NC(NC(=O)c2ccco2)C(Cl)(Cl)Cl)cc1 (stereo not drawn)	-2%	?	24%	40µM*	-12%[10 µM]	-14%
CCn1c(COc2ccc(C)cc2)nnc1SCC(=O)NNC(=O)c1ccc(OC)cc1	-5%	-83*	-12%	-8%	35%[10 µM]	1%
CC=O	24%[21.7 µM]	.	.	5%	11%	-3%
CCNc1ncc2nc(-c3ccc(OC)cc3)c(=O)n(Cc3cccc(OC)c3)c2n1	.	.	.	?	-9%	?
CC(=O)c1ccc(NC(=O)c2cnsn2)cc1	7%	.	8%[9.22 µM]	-8%	-17%[10 µM]	.
CCOC(=O)c1oc2ccc(S(=O)(=O)Nc3ccc4c(c3)n(C)c(=O)n4C)cc2c1C	3%	-20	-31%	-8%	-1%[10 µM]	-28%
CC(C)(C)C1CCc2onc(C(=O)NC3CCCC3)c2C1 (stereo not drawn)	-3%	-15	-9%	-7%	-10%	-6%
CC(C)CNC(=O)c1ccc(C2SCC(=O)N2Cc2ccccc2)cc1 (stereo not drawn)	9%	.	-2%[9.22 µM]	3%	-1%[10 µM]	.
Cc1cc(C)nc(SCc2ccc(C(=O)NN=C3CCCC3)cc2)n1	10%	.	26%	2.8µM*	-1%	.
CCCn1nnnc1NC(=O)CSc1ccc(Cl)cc1	-1%	-27	7%	6%	7%[0.074 µM]	16µM*
COc1ccc(C(=O)/C=C/c2ccccc2)cc1	15%	.	.	18µM*	-29%	-8%
C=C1CC2C(=O)N(Cc3ccccc3)C(C(=O)O)C1N2C(=O)OC(C)(C)C (stereo not drawn)	2%	.	.	.	.	.
COc1ccc(C(=O)CSc2nnc(Cn3cnc4ccccc43)o2)cc1	-1%	?	10µM*	-11%	-12%[10 µM]	-12%
CCCCS(=O)(=O)NC1=NCN(C2CCN(Cc3ccccc3)CC2)CN1	.	.	.	.	2%[10 µM]	.
CSc1ccccc1C(=O)NCC1CCCO1 (stereo not drawn)	0%	12	14%	7%	-7%	16µM*
C=CCn1c(SCC(=O)c2ccccc2)nnc1-c1cc2ccccc2o1	-4%	?	9%	?	-14%	14µM*
CCn1c(=O)cc(OCC(=O)N2CCN(C(=O)c3ccco3)CC2)c2ccccc21	7%	9	?	18µM*	-7%	-12%
CS(=O)(=O)N1CCc2cc(C(=O)N3CCCCC3)ccc21	-1%	-1	-3%	-12%	-8%[0.074 µM]	3.2µM*
COc1ccc(NC(=S)NNC(=O)C2CC2c2ccc(C)cc2)cc1 (stereo not drawn)	-2%	24	16%	2.5µM*	.	-25%
CCOC(=O)C1CCN(Cc2cccc(OC)c2)CC1	3%	3	2%[9.22 µM]	32µM*	-1%	-15%
O=C(NCc1ccco1)c1ccccc1-c1ccccc1	1%	13	-1%	-5%	-9%	-4%
COc1ccc(C(=O)Nc2sc(C(=O)N(C)C)c(C)c2C#N)cc1[N+](=O)[O-]	2%	34	2%	?	.	-26%
COCCN1C(=O)c2oc3cc(C)c(C)cc3c(=O)c2C1c1ccc(O)cc1 (stereo not drawn)	.	.	.	.	-6%[0.074 µM]	.
CS[C@@H](CC(=O)O)C(=O)O	.	.	.	-2%[13.5 µM]	-13%[10 µM]	-11%
SMILES	CBFb-RUNX1 inh	PNC assembly inh	HTT aggregate	ALDH1A1 block	HTT cytoprotect	HPGD inh
COc1cccc(C2/C(=C(\O)c3ccc4c(c3)OCO4)C(=O)C(=O)N2CCN(C)C)c1OC (stereo not drawn)	-3%	-16	5%	22µM*	-1%	-28%
CCCCNC(=O)C1CCCN1C(=O)NC1CCCCC1 (stereo not drawn)	3%	-100*	-14%	4%	18%[10 µM]	-9%
O=C(Cc1cccs1)NCc1ccc2c(c1)OCO2	5%	?	2%	9%	-16%	16µM*
Oc1ccc(C2=Nn3c(nnc3-c3ccco3)SC2)cc1O	-1%	?	4%	8.9µM*	-11%[10 µM]	14µM*
CC(=O)Nc1cccc(NC(=O)c2sc3ncn(CC(=O)N4CCCCC4)c(=O)c3c2C)c1	11%	-26	8%	0.89µM*	24%[1.9 µM]	-27%
Cc1nn(-c2ccccc2)c2ncc(C(=O)c3cc(Cl)ccc3O)cc12	-19%	-28	-32%	-4%	1%[0.074 µM]	16µM*
C#CCn1c(=O)c2c(nc(/C=C/c3cccc(OC)c3)n2C)n(CCCO)c1=O	6%	.	.	.	.	.
CCOc1ccc(C(=O)N2CCCCCC2)cc1	4%	38	-15%	-8%	0%	2µM*
CCn1c(CNC(C)=O)nnc1SCC(=O)c1ccc(Br)cc1	4%	8	?	15µM*	-4%	?
Cc1ccc2nc(SCC(=O)c3ccc4c(c3)OCO4)[nH]c2c1	0%	26	3%	?	-12%	-11%
Cc1cc(NC(=O)CCN2C(=O)C3C4CCC(C4)C3C2=O)cc(C)c1Br (stereo not drawn)	-8%	-20	-4%	?	12%[10 µM]	-9%
O=C1c2c(O)ccc(O)c2C(=O)c2c(NCCNCCO)ccc(NCCNCCO)c21	?	.	10µM*	?	-274%	-6%
COC(=O)c1ccc(CSc2cc(C)c3cc(C)cc(C)c3n2)o1	8%	.	-4%	13µM*	-11%[10 µM]	.
Cc1noc(C)c1C(=O)N1CCC2(CC1)CCN(c1ccncc1)CC2	.	.	.	?	-33%	?
C#CCOCCOCCOCCNc1nc(N2CCN(C(=O)[C@H]([C@@H](C)CC)n3cc([C@@H](N)CC(C)C)nn3)CC2)nc(N2CCN(C(=O)[C@H]([C@@H](C)CC)n3cc([C@@H](N)CC(C)C)nn3)CC2)n1	11%	.	21%[9.22 µM]	-1%	1%[10 µM]	.
CC1CCC2=C1C[C@H](C(C)(C)O)CC[C@@H]2C (stereo partly drawn)	-3%	.	.	-5%	?	-5%
Cc1ccc(S(=O)(=O)N(C)CCCC(=O)n2nc(C)cc2C)cc1	7%	-15	-16%	-3%	8%	-14%
